In all, about 300,000 compounds went through this assay and about 1,200 (0.4%) were called active. Inconclusive results (about 3%) are left out. The call rests on the fitted dose curve; in most records, active means well fitted inhibition curve with a large enough effect; inconclusive means small, poorly fitted or top-dose-only effect, or another doubt; inactive means no such curve, though single readings can be large or run the other way. Only a selection was taken, and actives are over-represented in it overall.
Potency means the concentration at half of the fitted maximal effect.

This test has as its target Lysosomal alpha-glucosidase (Homo sapiens) (UniProt P10253). Kind of test: qHTS Assay for Inhibitors and Activators of Human alpha-Glucosidase Cleavage of Glycogen.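 Further: the screen sought inhibitors and activators.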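 On activity change, negative = inhibition: 0% = full enzyme reaction and -100% = no-enzyme basal signal.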 The settings on record: recombinant GAA, glycogen substrate, Amplex Red glucose oxidase fluorescence; series mostly up to 76.3 µM; activity change, negative = inhibition: at the top concentration. A digest of the protocol: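 Natural-substrate format: glycogen cleavage by 4 nM human enzyme, glucose read by Amplex Red coupling (Ex 573, Em 610 nm). Normalized to enzyme and no-enzyme controls.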
(In qHTS, concentration-response curves come from the screen itself.)
For `COc1ccc(CNC(=O)c2ccc(NC(=O)N3CC4CCCN4c4ccccc43)cc2)cc1` (stereo not drawn), the Potency was 17.8 µM (active).
Turning to `COc1ccccc1-c1nc(SC)n[nH]1`, the “activity change, negative = inhibition” value is -3.53% [at 76.4 µM] (inactive).
The same measure, in the same setting: the figure for `COc1cc(SC)ccc1C(=O)Nc1nc(C)cs1` is 5.05% [at 76.4 µM] (inactive); for `COc1ccc(S(=O)(=O)c2cn(C)c3cc(N4CCCCC4)c(F)cc3c2=O)cc1` it is -7.63% (inactive); for `CSc1nc(-c2ccccc2Cl)nc2c1Cc1c(CO)cnc(C)c1O2` it is 11.9% (inactive).
With `Cc1ccc(C(=O)NNC(=O)c2cccs2)cc1`, the “activity change, negative = inhibition” value was 3.51% [at 76.4 µM] (inactive).
For the compound `O=C(CCc1ccccc1)NNc1ccc(F)cc1`, the Potency was 20 µM (active).
With `CCCc1nc2ccccc2c(=O)n1/N=C/c1ccc(O)c(O)c1`, the Potency is 11.2 µM (active).
`COc1cccc(NC(=O)N(Cc2cn(C)c3ccccc23)C2CCCCCC2)c1`: the “activity change, negative = inhibition” value was 4.58% (inactive).
In the case of `CCc1ccc(NC(=O)C2CCCN2S(=O)(=O)c2ccc3nc(-c4ccccc4)[nH]c3c2)cc1` (stereo not drawn), the “activity change, negative = inhibition” value is -14.4% (inactive).
Same read-out and setting: the figure for `CC1=C(C(=O)OCc2ccc(C)cc2)C(c2ccccc2Cl)CC(=O)N1` (stereo not drawn) is 8.08% (inactive); for `CCc1ccc(NC(=O)Cn2c(=O)n(CCC(=O)NCc3ccc4c(c3)OCO4)c(=O)c3ccccc32)cc1` it is 12.6% (inactive).
With `O=C(O)c1ccccc1C(=O)Nc1ccccc1[N+](=O)[O-]`, the “activity change, negative = inhibition” value was -5.21% [at 76.4 µM] (inactive).
For `CCn1c2ccccc2c2cc(NC(=S)N3CCOCC3)ccc21`, the Potency is 12.5 µM (active).
As for `CC(=O)Nc1ccc(NC(=O)CCCc2nc(-c3ccc(C(C)(C)C)cc3)no2)cc1`, the “activity change, negative = inhibition” value was 12.5% (inactive).
Still for that read-out and setting: the figure for `COc1ccc(NC(=O)NC(C)c2c(-n3cccc3)sc(C)c2C)cc1OC` (stereo not drawn) is 8.49% (inactive).
On the same count and under the same terms, in the case of `CN(CC(=O)Nc1cccc(C(F)(F)F)c1)S(=O)(=O)c1cccs1` it was 8.76% (inactive).
Same read-out and setting: the figure for `O=C(COC(=O)c1ccccc1C(=O)N1CCN(c2ccccc2)CC1)NCc1ccccc1` is -1.56% [at 76.4 µM] (inactive).
With `O=C(O)/C=C/C(=O)NNc1ccc([N+](=O)[O-])cc1`, the Potency is 14 µM (active).
As to `O=[N+]([O-])c1ccc(O)c(/C=N/Nc2ccccc2[N+](=O)[O-])c1`, the “activity change, negative = inhibition” value was 6.62% [at 76.4 µM] (inactive).
As for `Cc1[nH]n(-c2cccc(Cl)c2)c(=O)c1/C=N/n1c(C)nc2ccccc2c1=O`, the “activity change, negative = inhibition” value is -5.44% [at 76.4 µM] (inactive).
Same read-out and setting: the figure for `C=CCNc1scc(-c2ccccc2)[n+]1CC=C` is 5.77% [at 76.4 µM] (inactive); for `COc1ccc(-c2noc(CSc3nc4ccc(C)cc4[nH]3)n2)cc1` it is -11% (inactive).
On the same count and under the same terms, the figure for `COc1ccc(-c2cc(C(F)(F)F)nc(SCC(=O)N(C)Cc3ccccc3)n2)cc1OC` is 7.48% (inactive).
With `Cc1ccc(NC(=O)Nc2ccccc2)c(Br)c1`, the “activity change, negative = inhibition” value is 11.9% [at 76.4 µM] (inactive).
The same measure, in the same setting: the figure for `Cn1cnc([N+](=O)[O-])c1Sc1n[nH]c(N)n1` is -4.82% [at 76.4 µM] (inactive); for `O=C(Nc1ccccc1-c1nc2ccccc2[nH]c1=O)c1cccs1` it is -0.0999% (inactive).
Consider `CCc1ccc(NC(=O)CCS(=O)(=O)c2cc3c(cc2Cl)NC(=O)CO3)cc1`, for which the “activity change, negative = inhibition” value was 7.29% (inactive).
Same read-out and setting: in the case of `Cc1ccccc1CNC(=O)CCCn1nc(C)c2sc3ccccc3c2c1=O` it was -10.6% (inactive); in that of `CCOc1ccc(N(CC)C(=O)c2noc3c2COc2ccc(C)cc2-3)cc1`, -9.78% (inactive).
In the case of `CCCS(=O)(=O)c1c(Nc2ccccc2C)sc(C(=O)c2ccccc2)c1N`, the “activity change, negative = inhibition” value is -9.74% (inactive).
`CCc1nnc(SCc2c(F)cccc2Cl)c2cc3sccc3n12`: the “activity change, negative = inhibition” value is 8.52% (inactive).
Still for that read-out and setting: in the case of `COc1ccc2c(c1)Cc1sc(NC(=O)c3ccccc3Br)nc1-2` it was -9.29% (inactive).
With `O=C(NNC(=O)c1ccc(Cl)cc1Cl)c1cccs1`, the “activity change, negative = inhibition” value is -13.2% [at 76.4 µM] (inactive).
With `CC(C)Cn1c(=O)c2ccccc2n2c(CCC(=O)N3CCN(c4cccc(Cl)c4)CC3)nnc12`, the “activity change, negative = inhibition” value is 11.2% (inactive).
`CCOC(=O)C(=CNNc1ccsc1C(=O)OC)C(=O)OCC`: the Potency was 14 µM (active).
On to `CCc1ccc(NC(=O)c2sc3nc4c(cc3c2N)CN(CC)CC4)cc1`, for which the “activity change, negative = inhibition” value was 0.0714% (inactive).

For the origin of these results see PubChem BioAssay AID2100 (National Center for Advancing Translational Sciences (NCATS), 2009).
